According to PubChem BioAssay (NCI):
The panel holds about 83,000 compounds, 20% with a hit somewhere; the sample as a whole holds those more often.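 Treatment: one concentration, 48 hours, 96-well format. Scoring: percent growth, with anything below 10 considered active.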 Active and inactive are the calls of the source.

test system: PC-3 prostate; assay: NCI-60 one-dose screen, 48 h (100 = growth as untreated, 0 = no growth, -100 = all killed); conditions: 10 µM unless noted

| SMILES | growth |
| --- | --- |
| C=C1C(=O)O[C@H]2[C@H]1CC/C(COC(=O)c1cn(C)c3ccccc13)=C\CC[C@@]1(C)O[C@@H]21 | -55.1% (active) |
| CCOCCc1c(O)nc(SC)[nH]c1=O | 91.1% (inactive) |
| COc1ccccc1N1CCN(CCCOc2ccc(C(=O)/C=C3/C(=O)Nc4ccccc43)cc2)CC1 | 40.9% (inactive) |
| O=C(CCl)N1CCCc2ccccc21 | 96.8% (inactive) |
| C#C[C@@]1(O)[C@@H](CO)O[C@@H](n2cc(Br)c3c(N)ncnc32)[C@@H]1O | -2.77% (active) |
| COc1ccc(C(=O)c2cc(F)c(F)c(OC)c2F)cc1OC(=O)CCl | 38.4% (inactive) |
| Cc1ccccc1NC(=O)c1sc2nc(C)c(C(C)O)cc2c1N (configuration not stated) | 60.9% (inactive) |
| OCCNc1nc(NCCO)nc(Nc2ccc(C3=NN(c4cc(Cl)cc(Cl)c4)C(c4ccc(Cl)cc4)C3)cc2)n1 (configuration not stated) | -12.1% (active) |
| COc1ccc(NC(=O)c2sc3nc(C)c(C(C)=O)cc3c2N)cc1 | 92% (inactive) |
| Cc1ccc(-c2nc(C#N)c(S(=O)(=O)N(C)CCO)o2)cc1 | 99.8% (inactive) |
| O=C(CSC(=S)N1CCCCC1)Nc1ccccc1 | 92.6% (inactive) |
| COc1cc2c(cc1OC)C(Sc1ccc(Cl)cc1)c1c(nc(N)c(C#N)c1N)O2 (configuration not stated) | 5.11% (active) |
| COC(=O)c1cncc(C(=O)Nc2ccc(-n3cnc4ccccc43)cc2)c1 | 92.1% (inactive) |
| O=C(/C(=C/c1ccc([N+](=O)[O-])cc1)SCc1ccc(Cl)cc1)c1ccc(F)cc1 | 41.4% (inactive) |
| CCOC(=O)c1c(-c2ccc(O)cc2)c(C#N)c2c(C#N)c(N)nn2c1N | 68.9% (inactive) |
| COc1cc(C2=NN(C(C)=O)C(c3cccc(Nc4ccnc5cc(C(F)(F)F)ccc45)c3)C2)cc(OC)c1OC (configuration not stated) | 25% (inactive) |
| CC(=O)OC[C@]12CC[C@@H](c3cn(Cc4ccc(Cn5cc([C@@H]6CC[C@]7(COC(C)=O)CC[C@]8(C)[C@H](CC[C@@H]9[C@@]%10(C)CC[C@H](OC(C)=O)C(C)(C)[C@@H]%10CC[C@]98C)[C@@H]67)nn5)cc4)nn3)[C@@H]1[C@H]1CC[C@@H]3[C@@]4(C)CC[C@H](OC(C)=O)C(C)(C)[C@@H]4CC[C@@]3(C)[C@]1(C)CC2 | 104% (inactive) |
| COc1ccc(/C=C/C(=O)Nc2ncnc3nc[nH]c23)cc1 | 98.1% (inactive) |
| COC(=O)c1ccc2c(c1)NC(=O)[C@@H]1CCCN21 | 100% (inactive) |

| SMILES | growth |
| --- | --- |
| COc1cc(NC(=O)COc2cc(C)nc3ccc(OC)cc23)cc(OC)c1 | 81.9% (inactive) |
| CCOC(=O)c1ccc(Nc2ncnc3ccc(NC(=O)c4ccccc4)cc23)cc1 | 83.1% (inactive) |
| CCN(CC)CC#CCOC(=O)[C@]1(C)CCC[C@]2(C)[C@H]3C[C@H]4C(C(C)C)=C[C@]3(CC[C@H]21)[C@@H]1C(=O)CCC(=O)[C@@H]14 | 25% (inactive) |
| N#Cc1c(-c2ccc(F)cc2)nc(N/N=C/c2c[nH]c3ccccc23)nc1N1CCOCC1 | 49.9% (inactive) |
| CN1CCN(CC#CCOC(=O)CNC(=O)[C@]23CCC(C)(C)C[C@H]2C2=CC[C@@H]4[C@@]5(C)CC[C@H](O)C(C)(C)[C@@H]5CC[C@@]4(C)[C@]2(C)CC3)CC1 | 83.4% (inactive) |
| Nc1c(C(=O)Nc2cccc3ccccc23)sc2nc3c(cc12)COCC3 | 53.5% (inactive) |
| C#CCOC(=O)[C@]1(C)CCC[C@]2(C)[C@H]3C[C@H]4C(C(C)C)=C[C@]3(CC[C@H]21)[C@@H]1C(=O)CCC(=O)[C@@H]14 | 49.7% (inactive) |
| COC(=O)c1nc(-c2ccccc2)oc1S(=O)(=O)n1nc(-c2ccccc2)cc1N | 102% (inactive) |
| Cn1c2ccccc2c2c(OC(=O)c3ccccc3)c3c(nc21)-c1ccccc1C3 | 87.3% (inactive) |
| COc1ccc(-c2cc(-c3nnc(SCC(=O)Nc4ccc(/C(C)=N\O)cc4)o3)c3ccccc3n2)cc1 | 100% (inactive) |
| COc1ccc(C2CC(c3ccc(OC)cc3O)=NN2c2ccc(S(N)(=O)=O)cc2)cc1 (configuration not stated) | 15.5% (inactive) |
| CC(=O)c1ccc(NC(=O)CSc2nnc(-c3cc(-c4ccc(Cl)cc4)nc4ccccc34)o2)cc1 | 79.5% (inactive) |
| CCOC(=O)c1c(C)nc2c(c1N)/C(=C/c1cccs1)C(=O)N2Cc1ccccc1 | 51.8% (inactive) |
| CN(C)[C@@H]1C(=O)C(C(N)=O)=C(O)[C@@]2(O)C(=O)C3=C(O)c4c(O)cc(CN5CCc6ccccc6C5)c(Cl)c4C[C@H]3C[C@@H]12 | -85.5% (active) |
| O=C1CC23OC(C(O)c4ccccc4N12)C1C(c2ccccc2)=NOC13 (configuration not stated) | 50% (inactive) |
| N#Cc1nc(-c2ccccc2)oc1S(=O)(=O)NCC(c1ccc(Cl)cc1)N1CCCCC1 (configuration not stated) | 78.9% (inactive) |
| C#C[C@@]1(O)[C@@H](CO)O[C@@H](n2cc(Cl)c3c(N)ncnc32)[C@@H]1O | -17.3% (active) |
| COc1ccc(-n2cc(COc3ccc4c5ccnc(C)c5n(CC(C)C)c4c3)nn2)cc1 | 55.6% (inactive) |
